Compound activity deposited in PubChem BioAssay by National Center for Advancing Translational Sciences (NCATS).
Gal4-VP16 FLuc: Gal4-VP16 reporter inhibition counter-screen; Drosophila S2 Gal4-VP16 UAS-luciferase, luminescence, 20 h; Potency, µM (top dose mostly 53.6 µM), usual class: inhibitors; 310,000 tested, 3.5% active;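 note: Gal4-VP16 expression switched on by copper sulfate through the metallothionein promoter; nearly all actives have a fitted effect of over 50% in size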
KinaseGlo FLuc: Kinase-Glo luciferase inhibition (counter-screen); 200,000 tested, 0.28% active; Kinase-Glo luciferase, ATP luminescence, 8 min; AID 1379; Potency, µM (titrated, usually from 38.3 µM), actives largely listed as inhibitors; note: nearly all actives have a fitted effect of over 60% in size
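Inhibition of Kinase-Glo luciferase light generation was assessed at 10 uM ATP in pH 7.2 imidazole buffer, with luminescence measured after eight minutes at ambient temperature.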
RORgamma inh: blocks mouse ROR gamma transcriptional activity; AID 2551; Drosophila S2 Gal4-RORgamma UAS-luciferase reporter, 20 h; Potency, µM (highest dose often 53.6 µM), hits mostly inhibitors; P51450; 310,000 tested, 5.4% active; note: nearly all actives have a fitted effect of over 60% in size
Target sequence (P51450 whole entry, looked up, the tested form may be a part): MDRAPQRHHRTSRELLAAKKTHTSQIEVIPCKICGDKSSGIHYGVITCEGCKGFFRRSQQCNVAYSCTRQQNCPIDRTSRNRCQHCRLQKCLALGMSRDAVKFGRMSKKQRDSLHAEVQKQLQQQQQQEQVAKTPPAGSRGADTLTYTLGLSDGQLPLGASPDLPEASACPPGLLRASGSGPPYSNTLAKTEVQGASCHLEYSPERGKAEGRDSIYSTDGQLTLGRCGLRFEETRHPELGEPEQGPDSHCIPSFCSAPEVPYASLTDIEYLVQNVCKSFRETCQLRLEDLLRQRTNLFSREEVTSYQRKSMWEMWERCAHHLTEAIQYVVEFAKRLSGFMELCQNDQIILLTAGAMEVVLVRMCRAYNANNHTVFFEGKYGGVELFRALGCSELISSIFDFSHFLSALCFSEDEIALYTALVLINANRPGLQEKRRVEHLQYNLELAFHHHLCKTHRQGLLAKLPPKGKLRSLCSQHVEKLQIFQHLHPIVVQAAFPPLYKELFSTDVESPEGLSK
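Stably transfected Drosophila Schneider cells are the test system, with ROR gamma fused to Gal4 and luciferase under UAS control; luminescence is read after 20 hr of 700 uM copper sulfate induction at ambient temperature.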
Hits are given with their value; 0 = inactive; ? = inconclusive; - = no result shown; [ ] = dose if it differs, or a comment. Only some compounds are listed: those with a hit (about 6.2% of all), similar ones and a draw of the others. Calls come from the whole dose curve; as a rule, active = well fitted curve in the direction sought with a large enough effect; inconclusive = small, poorly fitted or top-dose-only effect, or another doubt; inactive = no such curve, though single readings can be large; an effect the other way counts as inactive or inconclusive.

SMILES	Gal4-VP16 FLuc	KinaseGlo FLuc	RORgamma inh
C[C@@H]1O[C@H]2C3=C(C(=O)[C@H]4O[C@@H]4[C@H]3O)[C@@H]1[C@@H]1[C@@H](C)OC=C3[C@H](O)[C@H]4O[C@@H]4/C(=N\OCc4ccccc4)[C@]312	0[10 µM]	-	0[10 µM]
O=C(CSc1ccccc1Cl)N1CCOCC1	0	-	0
Oc1cccc(NC(=S)Nc2ccccc2)c1	0	-	0
CC1=CN2C(=N)/C(=C\c3cn(CCCOc4ccccc4)c4ccccc34)C(=O)N=C2S1	5µM	0	7.1µM
Cc1cc(C(=O)OCC(=O)NCc2ccco2)c(C)n1-c1ccc(F)cc1	0	0	0
Cc1ccc(/C=N/NC(=O)c2cc(-c3ccccc3)nc3ccccc23)o1	7.1µM	-	4µM
Cc1ccc(C(=O)N/N=C\c2sccc2C)cn1	?	0	?
CC1=CC2=NC(=O)/C(=C\c3cccn3CCOc3cccc(C)c3)C(=N)N2O1	?	0	15.8µM
CN(C)C(=O)Cn1cc(S(=O)(=O)Cc2ccccc2)c2ccccc21	0	-	0
COc1ccc(NC(=O)c2ccc3c(=O)n(-c4ccc(OC)cc4OC)c(=S)[nH]c3c2)cc1	11µM	0	5µM
Cc1cccc2nc(COc3ccc4ccccc4c3Br)cn12	?	-	8.9µM
CC(=O)Nc1cccc(C(=O)/C=C/c2ccc(C)cc2)c1	?	0	12.6µM
CCNc1ncc2nc(-c3cccs3)c(=O)n(-c3ccccc3)c2n1	0	-	0
CCOc1ccc(NC(=O)CN(C)CC(=O)Nc2ccc(Br)cc2F)cc1OCC	0	0	0
Cc1ccsc1/C=N\NC(=O)c1ccc2c(c1)OCO2	?	0	7.1µM
COc1ccc(C(=O)/C=C/C(=O)N(CC(=O)NC2CCCCC2)Cc2ccc(F)cc2)c(O)c1	7.1µM	0	0
CN=c1scc(-c2cccs2)n1/N=C/c1ccc(O)c(O)c1O	1.4µM	0	1.1µM
Cc1cc2c(cc1C)N(CC(=O)N1CCCC1)C(=O)CC(c1ccccc1)=N2	0	0	?
CC(C)CNC(=S)NC1CC2CCCC(C1)N2Cc1ccco1 (configuration not stated)	0	0	0
C=CCNC(=O)c1ccccc1NC(=O)COc1ccccc1	0	0	0
CCCCCc1cc(O)c2c(C)cc(=O)oc2c1	11µM	0	3.2µM
CC(C)NC(=O)N1CC[C@@]2(CCCN(S(C)(=O)=O)C2)C1	0	0	0
Cn1cccc1C(=O)NCCc1ccccc1	12.6µM	-	10µM
Cc1[nH]c(=O)[nH]c(=O)c1CSCC(=O)OCC(=O)c1ccc(Br)cc1	0	0	0
COc1cccc(NC(=S)N(CCCN2CCOCC2)Cc2cn(C)c3ccccc23)c1	?	0	18µM
SMILES	Gal4-VP16 FLuc	KinaseGlo FLuc	RORgamma inh
Nc1ccc(S(=O)(=O)Nc2cccc3cccnc23)cc1	11.2µM	-	3.98µM
CCOC(=O)c1cc(-c2ccc(OC)cc2)n[nH]1	0	-	0
CCc1n[nH]c(=S)n1/N=C/c1c(O)ccc2ccccc12	20µM	-	?
COc1ccc(-c2cc(C(=O)Nc3cc(Br)ccc3O)no2)cc1	0	-	0
CC(C)(C)c1cc2cccnc2n1Cc1cccc(Cl)c1	0[0.365 µM]	0	2.2µM
C/C(=N/NC(=O)c1ccncc1)c1ccc(NC(=O)c2ccc(Cl)cc2Cl)cc1	0	-	0
Cc1ccc(NC(=S)NNC(C)(C)C)cc1	0.251µM	-	?
COc1cc(C(=O)N[C@H](C(=O)Nc2nnc(C3CC3)s2)C(C)C)cc(OC)c1OC	0	-	0
O=C(CSc1ccc(-c2ccncc2)nn1)c1ccc(Cl)cc1	0[10 µM]	0	0
CCN1CCN(C(=O)c2cccc(OC3CCN(S(C)(=O)=O)CC3)c2)[C@@H](C)C1=O	0	-	0
O=C(COC(=O)c1c(Cl)ccc(Cl)c1Cl)NC1CCS(=O)(=O)C1 (configuration not stated)	0	0	0
N#Cc1ccc(/C=N/N=C(N)N)cc1	0	0	0
NC(=O)C(c1ccc(Cl)cc1)c1ccc(Sc2ccc(Cl)cc2)nn1 (configuration not stated)	14µM	0	?
COc1ccc(/C=C/C(=O)CC(=O)/C=C/c2cccc(O)c2OC)cc1O	0	-	6.3µM
COC(=O)C1=C(C)OC(N)=C(C#N)C1c1cccnc1 (configuration not stated)	0	0	0
COc1ccc(C2CC(c3ccccc3)=NN2c2ccc(N)cc2)cc1 (configuration not stated)	0	0	0
C/C(=N\NC(=O)c1cccc(S(=O)(=O)N2CCOCC2)c1)c1cc2ccccc2o1	0	-	0
C/C(=N\NC(=O)Cn1nnc2ccccc21)c1ccco1	0	0	0
CC(C)NC(=S)N1CCC(Cc2ccccc2)CC1	0	0	1.1µM
COc1ccc(-n2c(=S)[nH]c3cc(C(=O)NCCCN4CCCC4=O)ccc3c2=O)c(OC)c1	0	0	?
Cn1c(/N=C/c2c(O)ccc3ccccc23)nc2ccccc21	0	0	0
COc1ccc(-c2oc3cccnc3c2C#CCO)cc1	0	-	?
NNc1nc2ccccc2nc1C(F)(F)F	0	0	0
CC(C)CCOC(=O)/C=C/c1ccccc1	0	-	0
Fc1ccc(NC(=S)NC2CC3CCCC(C2)N3Cc2cccs2)cc1 (configuration not stated)	?	0	10µM
O=C1c2ccccc2-c2nc3ccccc3cc21	0	-	?
